Data as given in PubChem BioAssay (Tox21).
Calls of active or inactive are those of the source. A call without a number means that no potency is given here. Calls follow the shape of the full dose curve. Bridge positions count the residues as written; N and C are the ends. Square brackets hold non-standard residues; d marks the D form. Peptide text beside a SMILES is read from it. hArg = N=C(N)NCCCC[C@H](N)C(=O)O; Mpa = O=C(O)CCS

target: Gonadotropin-releasing hormone receptor (Homo sapiens) (UniProt P30968); test: Human gonadotropin-releasing hormone receptor (GnRHR) small molecule agonists, calcium flux assay in GnRHR-HEK293 cells (AID 1920063); conditions: calcium flux fluorescence, agonist mode; series mostly up to 57.6 µM; also: nearly all actives have a fitted effect of over 35% in size
Source text: National Center for Advancing Translational Sciences [NCATS]
Division of Preclinical Innovation [DPI]
U.S. Environmental Protection Agency [EPA]
National Institutes of Environmental Health Sciences [NIEHS]
National Toxicology Program [NTP]
U.S. Food and Drug Administration [FDA]
Gonadotropin-releasing hormone receptor (GnRHR) is a G-protein-coupled receptor (GPCR) and acts (through phospholipase C) to increase intracellular inositol trisphosphate and then release intracellular calcium stores. Cell-based GnRHR-Hek293 calcium influx assay is using HEK293 cells that have been genetically engineered to express the human GnRHR, which activity can be measured by calcium signaling. A compound/drug can activate (agonist) GnRHR that can be monitored by levels of intracellular calcium.
GnRHR-HEK293 cells developed by Codex Corp contain human GnRHR reporter gene, which was stably integrated into HEK 293 cells. The compound activation can be detected by fluorescence intensity via calcium flux assay. This cell line has been used to screen the Tox21 10K compound library to identify GnRHR agonists.
GnRHR-Hek293 cells were dispensed at 1500cells/4uL/well in 1536-well black wall/clear bottom plates using a multidrop dispenser. After the assay plates were incubated at a 37 C/5% CO2 incubator for 18 hours, 4 uL of Calcium Dye Solution was added to each well. The plates were incubated at 37 C for 1 hour. For agonist mode, 23 nL of compounds dissolved in DMSO, positive controls or DMSO only was transferred to the assay plate by a pin tool station. The fluorescence intensity in the plates was measured using FDSS 7000EX kinetic plate reader with a filter set of Ex/Em=480/540 for 3 min at 1 sec intervals. Each test compound was measured at 15 concentrations and in triplicates.

Sequence of Gonadotropin-releasing hormone receptor (Homo sapiens) (P30968 whole entry, looked up): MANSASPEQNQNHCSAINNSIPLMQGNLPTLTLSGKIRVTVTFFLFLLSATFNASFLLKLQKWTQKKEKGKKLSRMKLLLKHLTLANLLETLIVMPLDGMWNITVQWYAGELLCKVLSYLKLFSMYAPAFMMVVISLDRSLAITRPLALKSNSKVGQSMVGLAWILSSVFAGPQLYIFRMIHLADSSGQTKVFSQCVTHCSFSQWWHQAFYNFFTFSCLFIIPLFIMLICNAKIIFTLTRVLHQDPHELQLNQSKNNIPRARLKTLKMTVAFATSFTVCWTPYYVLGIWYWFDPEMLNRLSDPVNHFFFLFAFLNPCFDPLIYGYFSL

| SMILES | Potency |
| --- | --- |
| CN(C)CCOCCO | inactive |
| Cc1nc([N+](=O)[O-])cn1-c1ccc([N+](=O)[O-])cc1 | inactive |
| CN(CCCN1c2ccccc2CCc2ccccc21)CC(=O)c1ccc(Cl)cc1 | inactive |
| CNC(C)=O | inactive |
| NC(=O)[C@@H]1CSSCCC(=O)N[C@@H](CCCCN=C(N)N)C(=O)NCC(=O)N[C@@H](CC(=O)O)C(=O)N[C@@H](Cc2c[nH]c3ccccc23)C(=O)N2CCC[C@H]2C(=O)N1 ([Mpa][hArg]GDWPC-NH2; disulfide 1-7) | inactive |
| Oc1cccc2c(O)cccc12 | inactive |
| CN1C(C(=O)Nc2ccccn2)=C(O)c2sccc2S1(=O)=O | inactive |
| C=CCCCCCC | inactive |
| Oc1ccc2c(c1)Cc1ccccc1-2 | inactive |
| NC(=S)NC(N)=S | inactive |
| Cc1ccccc1N=C(N)N=C(N)N | inactive |
| C[C@]12CC[C@@H]3c4ccc(O)cc4CC[C@H]3[C@@H]1CC[C@@H]2OC(=O)CCC1CCCC1 | inactive |
| Nc1cccnc1N | inactive |
| CCCC(=O)O[C@]1(C(=O)CO)CC[C@H]2[C@@H]3CCC4=CC(=O)CC[C@]4(C)[C@H]3[C@@H](O)C[C@@]21C | inactive |
| CN1C(C)(C)CC(O)CC1(C)C | inactive |
| O=C(O)Cc1ccc(Cl)cc1Cl | inactive |
| O=C(O)CCCCCCCCCC(=O)O | inactive |
| CCO[C@@H]1O[C@H](C(COCc2ccccc2)OCc2ccccc2)[C@H](OCc2ccccc2)[C@H]1O (stereo not given in full) | inactive |
| CC(=O)N[C@@H](CCC(=O)O)C(=O)O | inactive |
| CCCCCCCCCCCCC1CO1 (stereo not given) | inactive |

| SMILES | Potency |
| --- | --- |
| CCC(C)(C)OC | inactive |
| NC(=O)c1nc(-c2cccc(-c3cc(F)ccc3OCC(F)(F)C(F)(F)F)c2)n[nH]1 | inactive |
| O=c1[nH]c(=O)n([C@H]2C[C@H](O)[C@@H](CO)O2)cc1C(F)(F)F | inactive |
| CCCCCCCCCCCCOC(C)=O | inactive |
| CSC(=O)c1cccc2nnsc12 | inactive |
| CC(=O)CCc1ccc(OC(C)=O)cc1 | inactive |
| Cc1cc(O)c2ccccc2c1O | inactive |
| CC(C)(C)C1=CC(=O)C=C(C(C)(C)C)C1=O | inactive |
| CCOC(=O)NCCOc1ccc(Oc2ccccc2)cc1 | inactive |
| O=C(O)COCCN1CCN(C(c2ccccc2)c2ccc(Cl)cc2)CC1 (stereo not given) | inactive |
| NCCCN1CCOCC1 | inactive |
| CN(C)CCOC(c1ccccc1)c1ccc(Br)cc1 (stereo not given) | inactive |
| C[N+]1(C)CCC(OC(=O)C(O)(c2ccccc2)C2CCCC2)C1 (stereo not given) | inactive |
| O=C(Nc1ccccc1)OCC(CN1CCCCC1)OC(=O)Nc1ccccc1 (stereo not given) | inactive |
| O=C1CN(/N=C/c2ccc([N+](=O)[O-])o2)C(=O)N1 | inactive |
| CCCCCCC(C)OC(=O)COc1nc(F)c(Cl)c(N)c1Cl (stereo not given) | inactive |
| O=S(c1cc(Cl)cc(Cl)c1O)c1cc(Cl)cc(Cl)c1O | inactive |
| CCOC(=O)CC(O)(CC(=O)OCC)C(=O)OCC | inactive |
| CCCCOC(=O)CC#N | inactive |
| Cc1cc(CCN2CCN(c3nsc4ccccc34)CC2)cc2c1NC(=O)CC2(C)C | inactive |
